Where a name gives a salt, the structure may show the parent alone.
test system: OVCAR4; test: Euclidean distance of Cell Painting phenotypic profile (signed KS, 77 features) to DMSO centroid (dimensionless distance); 5 or 10 uM (library dependent); higher = stronger phenotypic change vs DMSO (phenoactivity); settings: 48 h
In short: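 At 10 or 5 uM, as set by the library, and 0.1% DMSO final, compounds were applied for 48 h to five cancer lines and one healthy fibroblast line. Stained cells were imaged confocally at 20X in 9 fields per well, and Harmony extracted 77 features scored as signed Kolmogorov-Smirnov statistics against vehicle wells on the same plate. Profiles underwent plate-position correction, correlation weighting and replicate averaging at the top dose. Phenoactivity is the Euclidean distance from each such profile to the median vehicle profile.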

How did the Euclidean distance turn out when `O=C(O)COc1nn(Cc2ccccc2)c2ccccc12` [Bendazac] was run?
Its Euclidean distance is 1.32.

`COc1ccc(Cl)cc1NC(=O)Nc1cc(C)nc2ccccc12` was tested. Which Euclidean distance did it give?
Its Euclidean distance is 1.47.

`C#C[C@]1(OC(C)=O)CC[C@H]2[C@@H]3CCC4=C[C@@H](OC(C)=O)CC[C@@H]4[C@H]3CC[C@@]21C` [Ethynodiol diacetate] was tested. Which Euclidean distance did it give?
Its Euclidean distance is 1.1.

With `CN[C@H]1C(=O)N[C@@H]2Cc3ccc(cc3)Oc3cc4cc(c3O[C@@H]3O[C@H](C(=O)O)[C@@H](O)[C@H](O)[C@H]3NC(=O)CCCCCCCCC(C)C)Oc3ccc(cc3Cl)[C@@H](O)[C@@H]3NC(=O)[C@H](NC(=O)[C@@H]4NC(=O)[C@@H](NC2=O)c2cc(cc(O)c2Cl)Oc2cc1ccc2O)c1ccc(O)c(c1)-c1c(O[C@H]2O[C@H](CO)[C@@H](O)[C@H](O)[C@@H]2O)cc(O)cc1[C@@H](C(=O)NCCCN(C)C)NC3=O` [Dalbavancin] as the compound, how does the Euclidean distance read?
The Euclidean distance was 0.603.

`Cc1nccn1CC1CCc2c(c3ccccc3n2C)C1=O` (centres undefined) [Ondansetron Hydrochloride Dihydrate] was tested. Which Euclidean distance did it give?
The Euclidean distance was 1.43.

`CCC(=O)O[C@]1(C(=O)CCl)[C@@H](C)C[C@H]2[C@@H]3CCC4=CC(=O)C=C[C@]4(C)[C@@]3(F)[C@@H](O)C[C@@]21C` [Clobetasol propionate] was tested. Which Euclidean distance did it give?
The Euclidean distance was 1.96.

With `CNC[C@H](O)c1ccc(O)c(O)c1` [Epinephrine HCl] as the compound, how does the Euclidean distance read?
Its Euclidean distance is 0.893.

Which Euclidean distance does the source give for `CCOC(=O)C1=C(COCCN)NC(C)=C(C(=O)OC)C1c1ccccc1Cl` (centres undefined) [Amlodipine] here?
Its Euclidean distance is 0.837.

For `Cc1c(O)cccc1C(=O)N[C@@H](CSc1ccccc1)[C@H](O)CN1C[C@H]2CCCC[C@H]2C[C@H]1C(=O)NC(C)(C)C` [Nelfinavir Mesylate], which Euclidean distance is on record?
The Euclidean distance was 1.16.

How did the Euclidean distance turn out when `Cc1nnc(SCC2=C(C(=O)O)N3C(=O)[C@@H](NC(=O)Cn4cc(Cl)c(=O)c(Cl)c4)[C@H]3SC2)s1` [Cefazedone] was run?
Its Euclidean distance is 0.862.

For `Cc1ccc([C@@H]2O[C@H](CO)[C@@H](O)[C@H](O)[C@H]2O)cc1Cc1ccc(-c2ccc(F)cc2)s1` [Canagliflozin hemihydrate], which Euclidean distance is on record?
The Euclidean distance was 1.37.

Which Euclidean distance does the source give for `C/C(=N\NC(=S)N1CCC1)c1ccccn1` here?
Its Euclidean distance is 4.89.

`C[n+]1c2ccccc2nc2ccccc21` [Phenazine methosulfate] was tested. Which Euclidean distance did it give?
The Euclidean distance was 2.78.

Which Euclidean distance does the source give for `COC(=O)C1=C(C)NC(C)=C(C(=O)OC2CCCN(Cc3ccccc3)C2)C1c1cccc([N+](=O)[O-])c1` (centres undefined) [Benidipine HCl] here?
The Euclidean distance was 1.45.

With `Nc1nccc(Oc2ccc(NC(=O)c3c[nH]cc(-c4ccc(F)cc4)c3=O)cc2F)c1Cl` as the compound, how does the Euclidean distance read?
Its Euclidean distance is 1.62.

With `CC(C)N(CCC(=O)c1ccc2ccccc2c1)Cc1ccccc1` as the compound, how does the Euclidean distance read?
Its Euclidean distance is 0.928.

`O=C1c2c(O)ccc(O)c2C(=O)c2c(NCCNCCO)ccc(NCCNCCO)c21` [Mitoxantrone 2HCl] was tested. Which Euclidean distance did it give?
The Euclidean distance was 5.15.

`NCCc1c[nH]cn1` [Histamine Phosphate] was tested. Which Euclidean distance did it give?
The Euclidean distance was 1.04.

`C=C1CC[C@H]2C(=C)CC[C@H]3C(=C)C(=O)O[C@@H]3[C@@H]12` [Dehydrocostus Lactone] was tested. Which Euclidean distance did it give?
Its Euclidean distance is 2.97.

For `CCCC(=O)OCOC(=O)C1=C(C)NC(C)=C(C(=O)OC)C1c1cccc(Cl)c1Cl` (centres undefined) [Clevidipine Butyrate], which Euclidean distance is on record?
The Euclidean distance was 1.78.

`CN1CCN(C2=Nc3cc(Cl)ccc3Nc3ccccc32)CC1` [Clozapine] was tested. Which Euclidean distance did it give?
The Euclidean distance was 1.34.

For `COCC(=O)Nc1c(I)c(C(=O)NCC(O)CO)c(I)c(C(=O)N(C)CC(O)CO)c1I` (centres undefined) [Iopromide], which Euclidean distance is on record?
The Euclidean distance was 1.07.

`CNCCC=C1c2ccccc2CCc2ccccc21` [Nortriptyline hydrochloride] was tested. Which Euclidean distance did it give?
Its Euclidean distance is 1.69.

`CC[C@@H](CO)NCCN[C@@H](CC)CO` [Ethambutol 2HCl] was tested. Which Euclidean distance did it give?
The Euclidean distance was 1.38.

With `CC#CCn1c(N2CCC[C@@H](N)C2)nc2c1c(=O)n(Cc1nc(C)c3ccccc3n1)c(=O)n2C` [Linagliptin] as the compound, how does the Euclidean distance read?
Its Euclidean distance is 0.529.

`CONC(=O)Nc1ccc(-c2sc3c(c2CN(C)C)c(=O)n(-c2ccc(OC)nn2)c(=O)n3Cc2c(F)cccc2F)cc1` [Relugolix] was tested. Which Euclidean distance did it give?
Its Euclidean distance is 1.3.

Which Euclidean distance does the source give for `Cc1ccc(/C(=C\CN2CCCC2)c2ccccn2)cc1` [Triprolidine Hydrochloride] here?
The Euclidean distance was 1.02.

`NCCCC[C@H](NC(=O)[C@@H](NC(=O)[C@H](Cc1c[nH]c2ccccc12)NC(=O)[C@H](CCCCN)NC(=O)[C@H](CCCCN)NC(=O)[C@H](Cc1c[nH]c2ccccc12)NC(=O)[C@H](Cc1c[nH]c2ccccc12)NC(=O)[C@H](CCCCN)NC(=O)[C@@H](N)CCCCN)C(c1ccccc1)c1ccccc1)C(N)=O` was tested. Which Euclidean distance did it give?
The Euclidean distance was 2.23.

Which Euclidean distance does the source give for `Nc1nccc2c1ncn2C1C=C(CO)C(O)C1O` (centres undefined) [3-Deazaneplanocin A (DZNeP)] here?
The Euclidean distance was 1.72.

With `Clc1ccc(Nc2nnc(Cc3ccncc3)c3ccccc23)cc1` [Vatalanib (PTK787) 2HCl] as the compound, how does the Euclidean distance read?
The Euclidean distance was 1.29.

With `O=c1cc(-c2ccccc2)oc2cc(O)c(O)c(O)c12` [Baicalein] as the compound, how does the Euclidean distance read?
The Euclidean distance was 1.08.

For `C/C=C1/[C@H](O[C@@H]2O[C@H](CO)[C@@H](O)[C@H](O)[C@H]2O)OC=C(C(=O)OC)[C@H]1CC(=O)OCCc1ccc(O)c(O)c1` [Oleuropein], which Euclidean distance is on record?
The Euclidean distance was 1.46.

For `C[C@@H]1O[C@@H](Oc2c(-c3ccc(O)c(O)c3)oc3cc(O)cc(O)c3c2=O)[C@H](O)[C@H](O)[C@H]1O` [Quercitrin], which Euclidean distance is on record?
Its Euclidean distance is 0.915.

`C=C(CC)C(=O)c1ccc(OCC(=O)O)c(Cl)c1Cl` [Ethacrynic Acid] was tested. Which Euclidean distance did it give?
The Euclidean distance was 1.14.

Which Euclidean distance does the source give for `CC[C@H](C)[C@H](NC(=O)[C@H]([C@@H](C)CC)N(C)C(C)=O)C(=O)N[C@H](C(=O)N[C@@H](CC(C)C)C(=O)[C@@]1(C)CO1)[C@@H](C)O` [Epoxomycin] here?
Its Euclidean distance is 3.12.

With `Oc1c(Cl)cc(Cl)c(Cl)c1Cc1c(O)c(Cl)cc(Cl)c1Cl` [Hexachlorophene] as the compound, how does the Euclidean distance read?
The Euclidean distance was 1.64.

For `C[C@H](CCC(=O)O)[C@H]1CC[C@H]2[C@@H]3CC[C@@H]4C[C@H](O)CC[C@]4(C)[C@H]3C[C@H](O)[C@]12C` [Deoxycholic acid], which Euclidean distance is on record?
The Euclidean distance was 1.36.

Which Euclidean distance does the source give for `CC(=O)O[C@H]1C(=O)[C@@]2(C)[C@H]([C@H](OC(=O)c3ccccc3)[C@]3(O)C[C@H](OC(=O)[C@H](O)[C@@H](NC(=O)c4ccccc4)c4ccccc4)C(C)=C1C3(C)C)[C@]1(OC(C)=O)CO[C@@H]1C[C@@H]2O` [Paclitaxel] here?
The Euclidean distance was 2.73.

Which Euclidean distance does the source give for `Cc1ccccc1OCC(O)CO` (centres undefined) [Mephenesin] here?
Its Euclidean distance is 1.86.
